# Assay results as given in PubChem BioAssay.
# Unmarked numbers belong to inactive results. For some assays here: Entries with a potency or affinity are not part of this list. Active and inactive are the calls of the source. Unless noted, no rule for the calls is given here.
# Experiments:
# [1] = antimalarial activity against Dd2 strain (AID 2302;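 active = growth inhibition above 50% at the single 2 µM test dose, taken to imply half-maximal potency below 2 µM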;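 also: 0% = DMSO untreated growth and 100% = chloroquine plus artemisinin killed control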); details: P. falciparum Dd2 in RBCs, LDH growth readout, 72 h; at 2 µM; stronger effect = higher value
# [2] = HepG2 cytotoxicity, primary screen, cytotoxicity control for P. falciparum antimalarial project, cell-based, ATP luminescence (AID 2303;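 active = inhibition above 50%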;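 also: 0% = DMSO wells and 100% = digitonin-killed cells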); details: HepG2 viability, 24-48 h, at 10 µM, stronger effect = higher value
# [3] = molecular target: L-lactate dehydrogenase (Plasmodium falciparum (isolate CDC / Honduras)) (UniProt Q27743); assay: PfLDH activity inhibition – cell lysate, 3D7 strain, counter-screen for P. falciparum growth inhibition project (AID 2304);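 also: 0% = vehicle and 100% = reference inhibitor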; details: P. falciparum 3D7 crude extract, LDH APAD/NBT absorbance; at 2 µM; stronger effect = higher value
# [4] = inhibition of 3D7 malaria parasite growth – strain 3D7 (AID 2306);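 also: 0% = DMSO wells and 100% = chloroquine plus artemisinin control wells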; details: P. falciparum 3D7 erythrocytic growth, LDH absorbance, 72 h; at 2 µM; stronger effect = higher value
# [5] = molecular target: Calcium-dependent protein kinase 1 (Plasmodium falciparum (isolate 3D7)) (UniProt P62344); assay: PfCDPK1 kinase inhibitors, biochemical, TCAMS library (AID 1159585; cut-off not given, nearly all actives have IC50 up to about 0.98 µM;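 also: inhibitors leave more ATP so luminescence rises with inhibition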); details: recombinant PfCDPK1, Kinase-Glo ATP depletion luminescence
# [6] = molecular target: Plasmodium falciparum protein kinase 6 (PK6, PF3D7_1337100) (UniProt Q8IDW1); assay: PfPK6 kinase inhibitors, biochemical, TCAMS library (AID 1159586); details: recombinant PfPK6, Kinase-Glo ATP depletion luminescence
# [7] = molecular target: Protein kinase 7 (PK7), Plasmodium falciparum 3D7 (PF3D7_0213400) (UniProt Q7YTF7); assay: inhibition of Plasmodium PK7 catalytic activity – biochemical, TCAMS antimalarial set, Kinase-Glo luminescence (AID 1159587); details: recombinant PfPK7, Kinase-Glo ATP depletion luminescence
# [8] = molecular target: Calcium-dependent protein kinase 4 (Plasmodium falciparum (isolate 3D7)) (UniProt Q8IBS5); assay: PfCDPK4 kinase inhibitors, biochemical, TCAMS library (AID 1159588; cut-off not given, nearly all actives have IC50 up to about 0.91 µM); details: recombinant PfCDPK4, Kinase-Glo ATP depletion luminescence
# Sequence of Calcium-dependent protein kinase 4 (Plasmodium falciparum (isolate 3D7)) (Q8IBS5 whole entry, looked up): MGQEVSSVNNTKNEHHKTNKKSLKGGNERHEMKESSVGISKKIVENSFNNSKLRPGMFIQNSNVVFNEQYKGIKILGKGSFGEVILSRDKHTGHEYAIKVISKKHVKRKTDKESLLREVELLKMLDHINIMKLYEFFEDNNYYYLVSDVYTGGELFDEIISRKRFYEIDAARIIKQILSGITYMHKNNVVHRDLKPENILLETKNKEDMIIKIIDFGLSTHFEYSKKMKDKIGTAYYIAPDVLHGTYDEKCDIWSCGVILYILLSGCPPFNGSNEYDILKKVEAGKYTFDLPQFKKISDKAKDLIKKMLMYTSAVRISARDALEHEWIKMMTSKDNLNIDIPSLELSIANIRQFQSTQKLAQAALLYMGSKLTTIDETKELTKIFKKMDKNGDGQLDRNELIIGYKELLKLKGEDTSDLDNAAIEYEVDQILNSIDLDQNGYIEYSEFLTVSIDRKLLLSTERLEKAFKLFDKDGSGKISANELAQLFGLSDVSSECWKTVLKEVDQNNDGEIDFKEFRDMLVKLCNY
# Sequence of Calcium-dependent protein kinase 1 (Plasmodium falciparum (isolate 3D7)) (P62344 whole entry, looked up): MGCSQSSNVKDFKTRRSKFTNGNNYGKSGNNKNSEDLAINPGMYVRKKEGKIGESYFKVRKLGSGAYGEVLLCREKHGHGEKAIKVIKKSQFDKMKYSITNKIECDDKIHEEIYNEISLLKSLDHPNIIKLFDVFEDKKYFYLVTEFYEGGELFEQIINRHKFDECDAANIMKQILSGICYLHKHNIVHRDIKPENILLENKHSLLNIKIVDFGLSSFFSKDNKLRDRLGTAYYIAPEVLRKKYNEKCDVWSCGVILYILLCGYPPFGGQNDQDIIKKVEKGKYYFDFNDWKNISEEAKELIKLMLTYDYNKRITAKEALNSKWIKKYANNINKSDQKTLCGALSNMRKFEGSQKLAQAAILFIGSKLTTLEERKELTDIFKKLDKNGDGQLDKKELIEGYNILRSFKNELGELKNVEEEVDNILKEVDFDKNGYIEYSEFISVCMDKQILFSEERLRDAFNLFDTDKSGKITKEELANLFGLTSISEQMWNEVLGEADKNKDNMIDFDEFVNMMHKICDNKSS
# Sequence of Protein kinase 7 (PK7), Plasmodium falciparum 3D7 (PF3D7_0213400) (Q7YTF7 1-343): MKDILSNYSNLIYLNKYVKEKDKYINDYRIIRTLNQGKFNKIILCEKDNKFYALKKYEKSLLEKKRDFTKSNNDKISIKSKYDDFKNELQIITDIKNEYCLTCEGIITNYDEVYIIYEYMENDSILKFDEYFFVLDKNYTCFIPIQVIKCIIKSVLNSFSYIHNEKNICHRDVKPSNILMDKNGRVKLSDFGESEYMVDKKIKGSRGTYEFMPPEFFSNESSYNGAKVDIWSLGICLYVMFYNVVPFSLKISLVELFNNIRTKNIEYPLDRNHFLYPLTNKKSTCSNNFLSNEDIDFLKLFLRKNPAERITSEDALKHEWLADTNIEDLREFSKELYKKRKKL
# Sequence of Plasmodium falciparum protein kinase 6 (PK6, PF3D7_1337100) (Q8IDW1 1-305): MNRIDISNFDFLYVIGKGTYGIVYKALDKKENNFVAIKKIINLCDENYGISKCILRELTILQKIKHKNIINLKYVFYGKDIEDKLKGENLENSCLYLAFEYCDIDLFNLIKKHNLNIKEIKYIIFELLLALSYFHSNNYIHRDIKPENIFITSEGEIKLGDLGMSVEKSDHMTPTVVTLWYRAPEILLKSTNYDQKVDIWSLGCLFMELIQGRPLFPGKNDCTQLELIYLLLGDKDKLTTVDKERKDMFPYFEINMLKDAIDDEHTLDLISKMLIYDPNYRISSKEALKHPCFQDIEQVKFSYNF
# Sequence of L-lactate dehydrogenase (Plasmodium falciparum (isolate CDC / Honduras)) (Q27743 whole entry, looked up): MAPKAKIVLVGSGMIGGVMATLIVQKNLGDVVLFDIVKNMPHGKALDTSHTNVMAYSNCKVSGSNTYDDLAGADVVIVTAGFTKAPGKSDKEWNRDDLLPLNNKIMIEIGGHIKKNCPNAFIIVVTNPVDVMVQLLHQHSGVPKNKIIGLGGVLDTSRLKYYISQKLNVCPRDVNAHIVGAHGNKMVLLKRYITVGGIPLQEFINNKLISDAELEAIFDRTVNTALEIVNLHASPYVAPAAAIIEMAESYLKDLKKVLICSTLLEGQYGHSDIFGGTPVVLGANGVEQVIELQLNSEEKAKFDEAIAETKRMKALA
Structure (SMILES),growth inhibition [1],inhibition [2],inhibition [3] [%],growth inhibition [4],outcome [5],outcome [6],outcome [7],outcome [8]
Nn1c(=O)oc2ccc(Cl)cc2c1=O,96% (active),4%,-5,97% (active),inactive,inactive,inactive,inactive
CCCN(Cc1nnc(-c2ccco2)o1)C(=O)C1CCN(c2ncc(C(F)(F)F)cc2Cl)CC1,92% (active),19%,-6,98% (active),inactive,inactive,inactive,inactive
CCN(CC)CCNC(=O)c1ccc(NC(=O)c2oc3c(Cl)cccc3c2C)cc1,68% (active),24%,5,98% (active),inactive,inactive,inactive,inactive
O=C(NCCCCCN1CCC(c2c[nH]c3ccccc23)CC1)Nc1cccc(Br)c1,-3%,39%,3,84% (active),inactive,inactive,inactive,inactive
CC(=O)Nc1ccc(-c2nc3ccc(-c4nc5ccc(NC(C)=O)cc5[nH]4)cc3[nH]2)cc1,99% (active),-13%,-2,99% (active),inactive,inactive,inactive,inactive
CC(CN(C)C)C(=O)Nc1cccc(-c2cccc(-c3nc4ccccc4[nH]3)c2)c1 (stereo not given),25%,42%,-5,94% (active),inactive,inactive,inactive,inactive
CC(C)Cn1c(Sc2ccc(C#N)c([N+](=O)[O-])c2)nnc1-c1ccc(N(C)C)cc1,98% (active),4%,4,98% (active),inactive,inactive,inactive,inactive
CC(C)C[C@H](NC(=O)c1ccc(OCCN2CCOCC2)cc1)C(=O)N[C@H](/C=N/NC(=O)OC(C)(C)C)CCc1ccccc1,87% (active),8%,-4,96% (active),inactive,inactive,inactive,inactive
N=C1C=C(N)C(=O)c2ccccc21,85% (active),99% (active),-2,81% (active),inactive,inactive,inactive,inactive
Cc1ccnc2nc(C(=O)Nc3cc(Cl)ccc3N3CCOCC3)nn12,63% (active),-4%,-1,84% (active),inactive,inactive,inactive,inactive
CC(C)CNC(=O)c1cncc(-c2ccc(CN3CCC(N4CCCC4)CC3)cc2)c1,42%,25%,2,100% (active),inactive,inactive,inactive,inactive
COc1cc(NC(=O)C(c2ccc(Cl)cc2)C(C)C)cc(OC)c1 (stereo not given),98% (active),5%,-3,99% (active),inactive,inactive,inactive,inactive
O=C(NCc1cccc2ccccc12)C1CCCN(C(=O)c2ccc(O)c(-c3ccc(Cl)c(Cl)c3)c2)C1 (stereo not given),23%,1%,-5,92% (active),inactive,inactive,inactive,inactive
CCn1c(SCC(=O)Nc2cc(C(F)(F)F)ccc2Cl)nc2ccccc2c1=O,95% (active),8%,3,93% (active),inactive,inactive,inactive,inactive
Cc1ccc(C(c2nnnn2C2CCCC2)N(Cc2ccco2)Cc2ccccc2Cl)cc1 (stereo not given),78% (active),8%,-2,85% (active),inactive,inactive,inactive,inactive
CC(C)N1CCCN(C(=O)C2CCN(c3ccc(C(=O)N4CCCC4)cn3)CC2)CC1,12%,41%,1,86% (active),inactive,inactive,inactive,inactive
COc1ccc(CNC(=O)NC2CCN(c3ccnc(Nc4ccc(F)cc4)n3)C2)cc1 (stereo not given),78% (active),4%,-2,91% (active),inactive,inactive,inactive,inactive
O=C(Nc1ccc(Cl)c(Cl)c1)N[C@H]1CCN(CCCCCNC(=O)[C@@H]2C[C@H]2c2ccc(Cl)c(Cl)c2)C1,8%,42%,3,93% (active),inactive,inactive,inactive,inactive
Cn1cncc1CCCN(Cc1ccc(-c2ccc(C(F)(F)F)cc2)cc1)C(=O)Cn1c(CCc2cccc(F)c2F)cc(=O)c2cccnc21,59% (active),17%,-2,85% (active),inactive,inactive,inactive,inactive
CCC(C)Oc1ccc(CCCON2C(N)=NC(N)=NC2(C)C)cc1 (stereo not given),95% (active),65% (active),-8,92% (active),inactive,inactive,inactive,inactive

Structure (SMILES),growth inhibition [1],inhibition [2],inhibition [3] [%],growth inhibition [4],outcome [5],outcome [6],outcome [7],outcome [8]
Cc1nc(-c2ccncc2)sc1C(=O)Nc1ccc(Cl)cc1C(=O)Nc1ccc(Cl)cc1,47%,2%,-3,98% (active),inactive,inactive,inactive,inactive
CC(NC(C)c1cccc(Cl)c1)C(=O)Nc1cc(C(F)(F)F)ccc1N1CCOCC1 (stereo not given),33%,30%,1,89% (active),inactive,inactive,inactive,inactive
Cc1ccc(C(C(=O)Nc2ccc(N3CCNCC3)c(Cl)c2)c2ccccc2)cc1 (stereo not given),93% (active),23%,-2,97% (active),inactive,inactive,inactive,inactive
CC(Nc1ncc(-c2ccsc2)c(-c2nccs2)n1)c1ccc2c(c1)OCCO2 (stereo not given),66% (active),14%,2,81% (active),inactive,inactive,inactive,inactive
NC(=O)c1sc(-n2cnc3ccccc32)cc1OCc1ccccc1[N+](=O)[O-],46%,10%,-2,99% (active),inactive,inactive,inactive,inactive
O=C(N[C@@H](Cc1ccccc1)C(=O)NC1CCCCC1)c1ccc(O)c(-c2cccc(C(F)(F)F)c2)c1,36%,11%,-2,96% (active),inactive,inactive,inactive,inactive
O=C(Nc1cccc(CN2CCCN(Cc3ccc(O)cc3)CC2)c1)c1cc2ccccc2s1,90% (active),27%,-7,100% (active),inactive,inactive,inactive,inactive
COc1ccc2nc(-c3ccccc3)cc(NN=Cc3ccncc3)c2c1,27%,14%,-2,99% (active),inactive,inactive,inactive,inactive
CN(C)c1ccc(-c2csc(C(=O)NCC3CCN(Cc4ccc(C(C)(C)C)cc4)C3)c2)cc1 (stereo not given),64% (active),29%,0,97% (active),inactive,inactive,inactive,inactive
COc1ccc(-n2nc(C)c3c2NC(=O)CC3c2ccccc2OCc2ccc(F)cc2)cc1 (stereo not given),65% (active),53% (active),7,93% (active),inactive,inactive,inactive,inactive
CCOCCCNc1sc(S(=O)(=O)c2ccccc2)nc1S(=O)(=O)c1ccc(C)cc1,87% (active),-8%,1,96% (active),inactive,inactive,inactive,inactive
CCCCCCN1CCCN(Cc2ccc(C(=O)Nc3ccc(C(C)(C)C)cc3)cc2)CC1,32%,53% (active),-3,100% (active),inactive,inactive,inactive,inactive
O=C(Nc1ccc(N2CCCN(Cc3cccc(F)c3)CC2)cc1)c1ccc(F)cc1,95% (active),0%,3,96% (active),inactive,inactive,inactive,inactive
O=S(=O)(c1cc(Cl)c(Cl)cc1Cl)N1CCCCC(c2ccc(C(F)(F)F)cc2)=N1,99% (active),9%,-1,98% (active),inactive,inactive,inactive,inactive
c1cc(-c2ccc(CN3CCCCC3)cc2)cc(-c2nc3ccccc3[nH]2)c1,79% (active),39%,5,101% (active),inactive,inactive,inactive,inactive
Cc1cc(-c2nc3ccc(CN4CCN(C)CC4)cc3[nH]2)nn1Cc1cc(Cl)ccc1OCc1ccccc1,52% (active),3%,1,100% (active),inactive,inactive,inactive,inactive
CC(=O)C=C1CC(=O)N(C[C@@H](O)[C@H]2O[C@@H]3OC(C)(C)O[C@@H]3[C@H]2O)c2ccccc2N1,2%,-8%,3,90% (active),inactive,inactive,inactive,inactive
Cc1cc(N[C@@H](CC(C)C)C(=O)NCCc2ccccc2)nc(NCc2ccccc2C)n1,74% (active),17%,0,93% (active),inactive,inactive,inactive,inactive
CN1CCCN(Cc2cccc(-c3cccc(NC(=O)c4ccc(C#N)cc4)c3)c2)CC1,4%,7%,1,89% (active),inactive,inactive,inactive,inactive
CC(C)C[C@H](NC(=O)c1cc2ccccc2s1)C(=O)N[C@H]1CCN(Cc2ccc(OC3CCN(C)C3)c(Cl)c2)C1 (stereo not given in full),65% (active),68% (active),2,97% (active),inactive,inactive,inactive,inactive
